Compounds with a hit are over-represented: about 12% of the library has one in this group of screens.
CHX counter: Cycloheximide Counterscreen for Small Molecule Inhibitors of Shiga Toxin | cell reporter, cycloheximide protein synthesis inhibition counterscreen | max response, % | actives 12% (n = 300,000); in the data active = max response mostly above about 13%, no sharp cut-off; inactive = mostly below about 14%; note: read at 38.3 µM for the half of the compounds with a filed dose
Shiga inhibitor: A qHTS for Small Molecule Inhibitors of Shiga Toxin; actives 9.2% (n = 290,000); AID 2315, 2010; inhibition, % at 38.7 µM; Vero cells, Shiga toxin protein synthesis inhibition reporter; in the data active = inhibition mostly above about 28%, no sharp cut-off; inactive = mostly below about 43%
Sm TGR inh: qHTS Assay for the Inhibitors of Schistosoma Mansoni Peroxiredoxins | AID 485364, 2010 | Potency, µM (highest dose often 114 µM), hits mostly inhibitors | Schistosoma mansoni thioredoxin glutathione reductase (TGR), Q962Y6 | actives 3% (n = 360,000) | purified TGR, DTNB reduction, TNB absorbance 405 nm; active = well fitted inhibition curve with a large enough effect; inconclusive = small, poorly fitted or top-dose-only effect; inactive = no such curve, though single readings can be large or run the other way; note: nearly all actives have a fitted effect of over 60% in size
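Kinetic colorimetric format: TGR-catalysed, NADPH-driven DTNB reduction monitored via TNB absorbance. Enzyme dispensed at 20 nM; compound exposure 15 min at room temperature before reaction start.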
FMDV inh: High Throughput Screening for Foot and Mouth Disease Virus Antivirals | Potency, µM (highest dose often 57.9 µM), usual class: inhibitors | actives 1.2% (n = 410,000) | FMDV antiviral cell-based qHTS | AID 1159524, 2015; calls by dose curve; tested in HEK293T cells; note: read-out not given here; nearly all actives have a fitted effect of over 45% in size
Numbers stand for hits; – = inactive; ? = inconclusive; · = not tested or not shown.

SMILES	CHX counter	Shiga inhibitor	Sm TGR inh	FMDV inh
COc1ccc(C(=O)N2CCN(c3nc4c(C)c(Cl)ccc4s3)CC2)c(OC)c1	·	·	–	?
Cc1cc(C(=O)CSc2ncccn2)c(C)n1-c1cccc(F)c1	86.3	100.3	–	–
COc1cc(C(=O)O[C@@H]2CC3CC[C@]2(C)C3(C)C)ccc1O	–	29	·	·
O=C(COc1ccc(Br)cc1)Nc1ccc(C(=O)OC2CCCCC2)cc1	·	·	–	–
CCOc1ccccc1-c1c2cc(O)c(=O)cc-2oc2cc(O)c(O)cc12	–	–	45µM	?
Cc1nc2ncnn2c(C)c1CCC(=O)NCCCN1CCN(c2cccc(Cl)c2)CC1	–	–	79.4µM	–
O=C(Nc1ccc(CN2CCOCC2)cc1)c1ccc(-c2ccc(Cl)cc2Cl)o1	–	–	50µM	?
CCOC(=O)C(C)N1C(=O)S/C(=C/c2cc(C)n(-c3ccncc3)c2C)C1=O (configuration not stated)	18	–	–	–
O=C(Nc1ccon1)c1ccc(Br)o1	–	–	–	–
Cn1c(SCc2ccccc2)nnc1-c1ccco1	40.8	82.4	–	–
CCCCCCc1nc2ccccc2c(=O)n1N	–	–	–	–
Cc1cc(C)n(-c2nc3ccccc3c(=O)n2OCC(=O)OCc2ccccc2)n1	14.6	–	–	–
O=C(CSCc1ccccc1Cl)NNC(=S)Nc1ccccc1	10.5	–	–	–
O=C(Cn1nnc(-c2cccs2)n1)N1CCOCC1	–	–	–	–
COc1ccc(NC(=O)NCc2ccco2)cc1OC	–	–	·	–
O=C(CCCCCNC(=O)c1ccccc1)N/N=C/c1ccco1	–	–	–	–
C/C(=N\NC(=O)CCn1nnc2ccccc21)c1cccs1	33	51	–	–
N/C(Cc1ccc(Cl)cc1Cl)=N\OC(=O)c1ccccc1F	53	75	–	–
CCOc1ccc(C(=O)NCC(=O)OCC(=O)N2CCCC2)cc1	–	–	–	–
O=C(Nc1ccc2nccnc2c1)Nc1ccccc1Cl	31.7	61.8	–	–
Cc1cc(C(=O)CN2CCCC(C)C2)c(C)n1-c1ccc(F)cc1 (configuration not stated)	50	53	–	–
O=C1CC(Cc2ccccc2)C(=O)N1Cc1ccco1 (configuration not stated)	–	–	16µM	–
Cc1cccc(N2CCN(C(=O)CCC(=O)N3CC(C)Oc4ccc(C)cc43)CC2C)c1 (configuration not stated)	–	–	–	28µM
O=C(NCCc1cccs1)C1CCC(=O)N(CCc2cccc(F)c2)C1 (configuration not stated)	–	–	–	–
COC(=O)c1oc2ccc(Br)cc2c1-n1cccc1	–	–	–	–
SMILES	CHX counter	Shiga inhibitor	Sm TGR inh	FMDV inh
CN(C)C/C(Cl)=C(\Cl)c1ccccc1	–	–	20µM	–
CCOc1ccc(C2C(C(=O)c3ccc(C)o3)=C(O)C(=O)N2CCCN(CC)CC)cc1 (configuration not stated)	–	–	35µM	–
O=C(C=Cc1ccccc1)NCCNC(=O)C=Cc1ccccc1	·	·	·	–
Cc1ccc([N+](=O)[O-])c(C(=O)N/N=C/c2cccnc2)c1	–	–	–	–
Cc1nc(Nc2ccc3c(c2)OCCO3)c2oc3ccccc3c2n1	26	83	–	?
CCCN1CCC(=NNc2ccc(C(=O)O)cc2)CC1	30	40	–	?
COc1cccc(CSc2nc3ccccc3[nH]2)c1	30	–	–	–
CCn1nc(C)c(CN2CCc3c([nH]c4ccccc34)C2c2ccc(F)c(OC)c2)c1C (configuration not stated)	16	–	–	–
Cc1ccc(CNC(=O)C2CCCCN2S(=O)(=O)c2ccc(F)cc2)cc1 (configuration not stated)	·	·	–	–
COc1cc(C(C[N+](=O)[O-])c2c(-c3ccccc3)cc3ccccn23)cc(OC)c1OC (configuration not stated)	–	–	8.91µM	–
Nc1nc2sc3c(c2c(=O)s1)CCCC3	35	–	–	·
C#CCSc1nnc(-c2ccc(O)cc2)o1	53	62	–	–
O=C(NCC(c1ccccc1)c1ccccc1)c1nn(-c2ccccc2Cl)nc1CO	·	·	–	?
O=C(Nc1ccc(C(F)(F)F)cc1)c1cc(S(=O)(=O)NC2CCCCCC2)ccc1F	·	·	–	–
COc1cc(NC(=O)c2ccc(C)c(Cl)c2)ccc1NC(=O)c1cc2ccccc2o1	·	·	–	–
CCOC(=O)c1ccccc1NC(=O)c1c2c(nc3ccccc13)C(=O)N(C1CCCCC1)C2	·	·	–	–
CCc1cccc(-n2c(=O)c3cccnc3n2CC(=O)NCc2ccccc2Cl)c1	·	·	–	–
C/C(=N\NC(=O)c1cccs1)c1ccc2c(c1)OCO2	64	117	–	–
CC1CCCN(C2=C(NS(=O)(=O)c3ccc(Cl)cc3)C(=O)c3ccccc3C2=O)C1 (configuration not stated)	22.2	40.1	–	–
COC(=O)C(=C/C(C)=C/c1cccnc1)C(=O)OC	–	–	·	22.4µM
CCOC(=O)c1[nH]c(C)c(CCC(=O)N2CCN(c3cc(C)ccc3C)CC2)c1C	·	·	–	?
Cc1ccnc(NC(=O)c2ccc(C(=O)c3ccccc3)cc2)c1	·	·	–	–
O=C(O)c1cccc(N2C(=O)c3cccc4cccc(c34)C2=O)c1	–	–	–	–
N/C(=N\OC(=O)c1ccc([N+](=O)[O-])cc1)c1cccnc1	14	117	–	–
Cc1cc(-c2nnc(SCC(=O)Nc3nccs3)o2)no1	19.7	43.1	–	–
SMILES	CHX counter	Shiga inhibitor	Sm TGR inh	FMDV inh
COc1ccc(-c2nc(SCC(=O)NC(C)CCc3ccccc3)n[nH]2)cc1 (configuration not stated)	·	·	–	?
O=C(Nc1ccc(CN2CCOCC2)cc1)c1cccs1	27	64	?	–
O=C(Cc1ccccc1)Nc1ccc(NC(=O)c2ccccc2)nc1	38	174	–	–
Cc1ccc(OCc2cc(C(=O)N(CCO)Cc3cccs3)no2)cc1C	51	160	–	–
Cc1[nH]c2ccccc2c1/C=N/Nc1nncn1N	55	112	·	–
OC(COc1ccccc1)CN1CCCC1 (configuration not stated)	–	–	–	–
Cc1c(C2(c3c(C)n(C)n(-c4ccccc4)c3=O)C(=O)Nc3ccc(F)cc32)c(=O)n(-c2ccccc2)n1C	–	–	–	–
CC(C)c1ccc2c(c1)C1(NN=C(c3ccccc3)S1)C(=O)N2 (configuration not stated)	33	68	–	–
Cc1ccc(N2C(=O)Nc3cc(Cl)c(Cl)cc3N2O)cc1Cl	–	–	–	–
CN1CCN(c2nc3c(c(=O)n(C)c(=O)n3C)n2Cc2cccc3ccccc23)CC1	–	–	–	–
COc1ccc(-n2cc(CN(C)CCO)c(-c3cccc(F)c3)n2)cc1	53.7	106.7	–	–
NC(=O)C1=C[C@H](c2ccc(Br)cc2)C[C@H](OCc2ccc(CO)cc2)O1	24.8	56.4	–	–
O=C(NCC(c1ccc2c(c1)OCO2)N1CCOCC1)c1ccccc1F (configuration not stated)	·	·	–	–
COc1ccc(/C=N/NC(=O)c2cc(-c3cccn3C)n[nH]2)cc1OC	–	–	–	–
CCc1ccc(NC(=S)Nc2ccc3cn[nH]c3c2)cc1	–	50	–	–
c1ccc(-c2nc(-c3ccccn3)nc(-c3ccccn3)n2)nc1	–	–	–	–

Screens deposited in PubChem by National Center for Advancing Translational Sciences (NCATS).
